SMARCA2 act = activators of SMARCA2 function | activation, % at 9.1 µM | AID 652017 | 370,000 compounds, 1% hits | MG213 cells, MMTV-luciferase reporter, dexamethasone, overnight; in the data active = activation above about 7.8%;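 also: 0% = vehicle wells and 100% = reference activator wells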
NadD block = inhibitors of Staphylococcus aureus NadD; purified NadD enzyme, colorimetric absorbance read-out; inhibition, % at 20 µM; 360,000 compounds, 0.78% hits; in the data active = inhibition above about 26%
NR3A LBD binder = modulates the human NR3A ligand-binding domain; NR3A LBD differential scanning fluorimetry, Tm shift; 0% = protein alone, 100% = glycine-bound protein; 340,000 compounds, 2.5% hits; Tm shift relative to glycine control, % at 25 µM;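 active = melting temperature shift of at least 10% of the positive control shift, at one fixed dose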
esBAF inh = blocks esBAF chromatin remodeling in mouse ES cells; Bmi1-luciferase knock-in reporter, 24 h; 100% = twice the neutral-well signal; AID 602393; 350,000 compounds, 2% hits; reporter increase, % at 12.5 µM; in the data active = activation above about 40%;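 also: 0% = median of the plate's neutral control wells and 100% = double that signal; a rise in the Bmi1 reporter signal indicates esBAF inhibition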
SKN-1 inh = C. elegans SKN-1 inhibition; inhibition, % at 21.8 µM; C. elegans VP596 Pgst-4::GFP/RFP ratio, acrylamide-induced, 24 h; 360,000 compounds, 0.49% hits;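 active = interference check ratio from 0.5 to 1.5 plus GFP to RFP signal ratio inhibition reaching or exceeding a fixed threshold, cut at about 30% in these data, passing the limit was not always enough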
Vif inh = HIV Vif inhibition; HEK293T cells, Vif self-association by quenched fluorescence, imaging, 24 h; inhibition, % at 7.49 µM; 340,000 compounds, 0.35% hits; AID 602346; in the data active = inhibition above about 50%, passing the limit was not always enough
SMARCA2 conf = confirmation of SMARCA2 (BRM) function activators; MG213 cells, MMTV-luciferase with dexamethasone, luminescence, overnight; MG213 cells expressing E1A, Rb sequestered; DMSO wells 0%, reference activator 100%; activation, % at 9.1 µM; shares compounds with SMARCA2 act; 3,500 compounds, 30% hits;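 active = activation above its plate's cutoff, the mean activation of tested wells plus 3 SD, cut at about 7.9% in these data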
VP16 Luc act = GAL4-VP16 reporter activation counter-screen; shares compounds with SMARCA2 act; activation, % at 9.1 µM; 3,500 compounds, 41% hits; HEK293 GAL4-VP16 pG5luc reporter, luciferase luminescence; scaled: DMSO wells 0%, SAHA wells 100%;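 active = activation above the solvent-only control well mean plus 3 SD, averaged across control plates, cut at about 5.2% in these data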
Numbers without * were called inactive; . = no result shown. An excerpt weighted towards active compounds, which were near 5.2% of everything screened.

SMILES	SMARCA2 act	NadD block	NR3A LBD binder	esBAF inh	SKN-1 inh	Vif inh	SMARCA2 conf	VP16 Luc act
C[C@@H]1CN([C@H](C)CO)C(=O)c2cccc(NS(=O)(=O)c3ccccc3)c2O[C@H]1CN(C)C(=O)NC1CCCCC1	.	.	.	-3.5	.	.	.	.
Cc1ccc(S(=O)(=O)N[C@@H]2C=C[C@H](CC(=O)N3CCN(c4ccccc4)CC3)O[C@@H]2CO)cc1	.	.	.	7.4	.	.	.	.
COc1cccc(CNC(=O)[C@@H]2CCCN2C(=O)[C@@H]2CCCN2S(=O)(=O)c2ccc(OC)c(C)c2)c1	9.1*	-0.7	.	.	-0.1	.	0.9	0.7
Cc1ccc(SCCNC(=S)Nc2ccccc2)cc1	8.8*	4.1	1.8	3.8	3.4	-8.7	-4.6	-0.2
COC(=O)C1=C(C)N(Cc2ccc(F)cc2)C(=S)NC1c1cccc(OC)c1 (centres undefined)	8.6*	.	.	.	.	.	-3.7	0.7
COc1ccccc1/C=C/C(=O)OCC(=O)Nc1ccc(Cl)cn1	8.9*	-11.7	0.3	4.6	3.3	-15.7	10.6*	0.6
O=C(NNC1CC(=O)N(c2ccc3c(c2)OCCO3)C1=O)c1ccccc1 (centres undefined)	8.6*	-5.6	3.0	-8.9	-6.6	5.8	-1.9	0.7
O=C(c1ccco1)N1CCN(c2ccc(F)cc2)CC1	18.4*	-2.7	-0.3	.	4.0	4.5	2.4	5.8*
CC(C)c1ccc(C(=O)NN2C(=O)C3CCCCC3C2=O)cc1 (centres undefined)	13.3*	-0.4	24.6*	.	2.8	29.5	9.3*	8.5*
CCCc1cn(CC[C@H]2CC[C@H](NC(=O)CCN3CCCCC3)[C@H](CO)O2)nn1	.	.	.	-4.3	.	.	.	.
Cn1ccc(C(=O)N/N=C/c2c[nH]c3ccccc23)n1	15.7*	-2.5	-0.8	17.7	2.0	-4.1	8.0*	3.6
COc1ccc2c(/C=N/Nc3ccc(C(=O)O)cc3)c[nH]c2c1	7.2	3.1	1.6	32.4	9.0	2.2	.	.
CC(C)c1ccc(C(O)Cc2nc3ccccc3n2C)cc1 (centres undefined)	-2.8	-2.0	2.0	.	-3.2	-20.5	.	.
C[C@H]1CN([C@@H](C)CO)C(=O)c2cc(-c3cncnc3)cnc2O[C@H]1CN(C)C(=O)c1cccc(F)c1	.	.	.	-1.2	.	.	.	.
O=C(Nc1nncs1)C1COc2ccccc2O1 (centres undefined)	9.0*	-7.0	4.6	.	14.3	-4.4	4.1	4.6
C/C(=N\NC(=S)NCc1ccccc1)c1cccs1	8.1*	4.3	-0.7	.	3.2	-5.2	2.4	1.2
N/C(=N\OC(=O)c1ccccc1Cl)c1ccc(Cl)cc1	7.7	-7.9	-0.9	.	20.8	.	.	.
O=C(NCCCN1CCOCC1)c1ccc(Sc2ccc(Br)cc2)c([N+](=O)[O-])c1	-1.4	-7.5	0.9	-0.5	9.4	-14.5	.	.
COc1ccc(NC(=O)N(C)C[C@@H]2OCCCC[C@H](C)Oc3ccc(NS(=O)(=O)c4ccccc4)cc3C(=O)N([C@H](C)CO)C[C@H]2C)cc1	.	.	.	-0.4	.	.	.	.
CCc1ccc(NC(=O)CNC(=O)Cn2ccc3ccccc3c2=O)cc1	9.1*	-1.7	-4.5	-4.1	0.0	18.5	-0.1	1.7
CCOc1cc2c(cc1OCC)C(c1ccccc1)N(c1ccc(C(=O)O)cc1)C(=O)C2 (centres undefined)	9.5*	-3.7	0.2	-0.1	4.4	-8.3	5.0	-1.1
CC(C)(O)C#Cc1ccc(C(=O)NC2CCCCC2)s1	2.8	1.4	-0.2	.	-10.3	14.2	.	.
c1ccc(-c2csc(CN3CCCCC3)n2)cc1	14.3*	-0.1	-0.2	-3.1	6.9	7.1	8.1*	14.9*
CCCCn1c(N)c(N(C)C(=O)c2cc3c(s2)CCCCC3)c(=O)[nH]c1=O	8.5*	1.7	-2.7	29.8	-5.4	-9.0	-0.5	1.4
Cc1ccccc1C1NS(=O)(=O)N=C1N (centres undefined)	8.0*	0.5	-1.0	-0.8	10.5	-5.1	-0.1	0.4

Assay outcomes as filed in PubChem.
